Tests used:
Settings in all cases: concentration: 1 μM, replicates: in singlicate; n = 1
[1] = tested on: T1, TAK1
T1 construct: gene MAP3K7

[2] = tested on: TAOK1
[3] = tested on: TAOK2
[4] = tested on: TAOK3
[5] = tested on: TBK1
[6] = tested on: TEC
[7] = tested on: TESK1
[8] = tested on: TGFBR1
[9] = tested on: TGFBR2
[10] = tested on: TIE1
[11] = tested on: T2, TIE2
T2 construct: gene TEK

[12] = tested on: TLK1
[13] = tested on: TLK2
[14] = tested on: TNIK
[15] = tested on: TNK1
[16] = tested on: TNK2
[17] = tested on: TNNI3K
[18] = tested on: T3, TRKA
T3 construct: gene NTRK1

[19] = tested on: TRKB
[20] = tested on: T4, TRKC
T4 construct: gene NTRK3
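Further: KINOMEscan kinase panel screen.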

Row | SMILES | %Inh [1] [%] | %Inh [2] [%] | %Inh [3] [%] | %Inh [4] [%] | %Inh [5] [%] | %Inh [6] [%] | %Inh [7] [%] | %Inh [8] [%] | %Inh [9] [%] | %Inh [10] [%] | %Inh [11] [%] | %Inh [12] [%] | %Inh [13] [%] | %Inh [14] [%] | %Inh [15] [%] | %Inh [16] [%] | %Inh [17] [%] | %Inh [18] [%] | %Inh [19] [%] | %Inh [20] [%]
1 | CCC(=O)c1c(-c2ccccc2)c2cc(Cl)ccc2c(=O)n1Cc1cc(S(C)(=O)=O)n(CC(F)F)n1 | 0 | 8 | 11 | 0 | 24 | 0 | 11 | 7 | 0 | 0 | 2 | 0 | 0 | 0 | 0 | 0 | 0 | 0 | 0 | 1
2 | Cc1nnc(-c2ccc3ncn(-c4ccc(S(C)=O)cc4)c3c2)o1 (stereo not drawn) | 3 | 100 | 0 | 96.2 | 19 | 1 | 8 | 0 | 38 | 0 | 11 | 23 | 0 | 11 | 4 | 0 | 7 | 0 | 0 | 0
3 | Cc1nnc(-c2ccc(C)c(-c3ccc(C(=O)O)cc3)c2)o1 [GW608005] | 0 | 0 | 0 | 2 | 2 | 0 | 0 | 0 | 0 | 15 | 0 | 0 | 0 | 0 | 0 | 0 | 0 | 0 | 20 | 0
4 | COc1cc2nccc(Nc3cccc(Oc4ccccc4)c3)c2cc1OC.Cl [GW284543] | 0 | 0 | 0 | 0 | 0 | 45 | 3 | 41 | 0 | 9 | 12 | 0 | 0 | 0 | 0 | 12 | 10 | 34 | 5 | 2
5 | Cc1ccccc1COc1cc(-n2cnc3cc(Cl)ccc32)sc1C(N)=O [GW813349] | 0 | 0 | 3 | 0 | 22 | 0 | 7 | 28 | 0 | 11 | 0 | 0 | 0 | 30 | 12 | 0 | 0 | 0 | 0 | 5
6 | COc1cccc(-n2cnc3c(N)ncnc32)c1 [SKF-97416] | 23 | 31 | 9 | 28 | 31 | 5 | 17 | 24 | 0 | 19 | 0 | 2 | 19 | 15 | 0 | 0 | 0 | 45 | 48 | 33
7 | CCC(=O)c1c(-c2ccccc2)c2cc(Cl)ccc2c(=O)n1Cc1cc(S(C)(=O)=O)n(CC(N)=O)n1 | 0 | 0 | 15 | 0 | 12 | 0 | 0 | 0 | 0 | 0 | 24 | 2 | 0 | 4 | 0 | 0 | 0 | 0 | 0 | 0
8 | CN1C(=O)C(Nc2cc(Cl)c(O)c(Cl)c2)=C(c2ccc(Cl)cc2)C1=O [SB-404321] | 0 | 0 | 0 | 0 | 4 | 0 | 0 | 6 | 0 | 0 | 0 | 0 | 0 | 0 | 22 | 0 | 0 | 52 | 36 | 10
9 | Nc1nc(N)c2nc(-c3ccccc3)[nH]c2n1 [SKF-12778] | 4 | 16 | 0 | 17 | 16 | 7 | 12 | 0 | 3 | 26 | 0 | 0 | 0 | 4 | 0 | 13 | 28 | 52 | 9 | 0
10 | CCc1ccc(-c2ccc3c(c2)-c2nn(C)cc2S(=O)(=O)N3C)cc1 | 0 | 0 | 37 | 0 | 0 | 0 | 2 | 1 | 0 | 0 | 0 | 35 | 0 | 38 | 14 | 0 | 0 | 0 | 0 | 0
11 | COc1cccc(C2=C(Nc3cccc(C(=O)O)c3)C(=O)NC2=O)c1 [SB-390770] | 0 | 0 | 0 | 0 | 12 | 0 | 28 | 1 | 0 | 27 | 37 | 7 | 0 | 4 | 0 | 12 | 8 | 56 | 0 | 0
12 | CCc1nc(-c2cccc(C)c2)c(-c2ccncc2)s1 | 0 | 0 | 14 | 0 | 35 | 0 | 0 | 0 | 13 | 0 | 12 | 24 | 0 | 59 | 2 | 0 | 0 | 11 | 0 | 0
13 | COc1cc2ncn(-c3cc(OCc4ccncc4Br)c(C(N)=O)s3)c2cc1OC [GW854278] | 0 | 4 | 0 | 0 | 24 | 2 | 26 | 17 | 0 | 31 | 6 | 18 | 0 | 39 | 33 | 0 | 18 | 0 | 0 | 7
14 | Nc1ncnc2c1ncn2-c1cccc2ccccc12 [SKF-97184] | 3 | 0 | 9 | 0 | 30 | 0 | 0 | 40 | 11 | 0 | 0 | 0 | 18 | 10 | 0 | 0 | 0 | 25 | 0 | 6
15 | Nc1n[nH]c2nnc(-c3ccccc3)c(-c3ccccc3)c12 [GW554060] | 0 | 0 | 0 | 0 | 8 | 0 | 2 | 12 | 0 | 8 | 0 | 0 | 0 | 0 | 0 | 19 | 0 | 0 | 14 | 24
16 | CC(C)(C)c1ccc(C(=O)Nc2cn3cc(-c4ccccc4)ccc3n2)cc1 | 0 | 0 | 4 | 0 | 38 | 19 | 8 | 0 | 8 | 0 | 0 | 8 | 0 | 18 | 0 | 6 | 6 | 0 | 7 | 3
17 | COc1ccc(-n2cnc3c(N)ncnc32)cc1 [SKF-97236] | 30 | 20 | 1 | 21 | 9 | 0 | 3 | 0 | 23 | 23 | 18 | 0 | 0 | 18 | 0 | 0 | 18 | 61 | 9 | 0
18 | CCC(=O)c1c(-c2ccccc2)c2cc(Cl)ccc2c(=O)n1Cc1cc(S(C)(=O)=O)n(CCC(C)(C)O)n1 | 31 | 9 | 0 | 0 | 20 | 6 | 21 | 6 | 19 | 16 | 5 | 1 | 0 | 2 | 28 | 0 | 13 | 0 | 0 | 31
19 | FC(F)(F)c1ccc(-c2ncn(CCCN3CCOCC3)c2-c2ccncc2)cc1 [SB-217780] | 24 | 0 | 0 | 0 | 3 | 3 | 12 | 2 | 0 | 15 | 6 | 0 | 0 | 0 | 1 | 0 | 0 | 14 | 0 | 0
20 | Nc1ncnc2c1ncn2-c1cccc(F)c1 [SKF-97560] | 0 | 19 | 0 | 0 | 23 | 3 | 15 | 12 | 0 | 0 | 0 | 0 | 0 | 4 | 23 | 15 | 100 | 60 | 41 | 41
21 | O=C(Nc1n[nH]c2nc(-c3ccccc3)c(Cl)cc12)C1CC1 [SB-734909] | 8 | 0 | 0 | 0 | 38 | 0 | 6 | 0 | 0 | 0 | 15 | 0 | 6 | 8 | 0 | 0 | 0 | 0 | 0 | 0
